# High-throughput results from PubChem BioAssay.
# NIH3T3 tox: Cytotoxic Profiling in NIH 3T3 Cell Line of Diverse Libraries Using Quantitative High-Throughput Screening; AID 1345082, 2018; NIH 3T3 viability, CellTiter-Glo ATP luminescence, 48-72 h; Potency, µM (titrated, usually from 96.7 µM), usual class: inhibitors; actives 4.3% (n = 94,000); also: nearly all actives have a fitted effect of over 55% in size
#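 Cells were seeded at 400 per well, treated with pin-transferred compound, and kept 48 or 72 hr at 37 °C before CellTiter-Glo addition and luminescence imaging of cellular ATP.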
# hNpr1 antagonist: Natriuretic polypeptide receptor (hNpr1) antagonism - Primary qHTS | Atrial natriuretic peptide receptor 1 (Homo sapiens), P16066 | HEK293 hNpr1 GloSensor cGMP, ANP-stimulated luminescence | Potency, µM (top dose mostly 46.3 µM), hits mostly inhibitors | actives 1.6% (n = 76,000); calls by dose curve; also: nearly all actives have a fitted effect of over 60% in size
# Target sequence (P16066 whole entry, looked up): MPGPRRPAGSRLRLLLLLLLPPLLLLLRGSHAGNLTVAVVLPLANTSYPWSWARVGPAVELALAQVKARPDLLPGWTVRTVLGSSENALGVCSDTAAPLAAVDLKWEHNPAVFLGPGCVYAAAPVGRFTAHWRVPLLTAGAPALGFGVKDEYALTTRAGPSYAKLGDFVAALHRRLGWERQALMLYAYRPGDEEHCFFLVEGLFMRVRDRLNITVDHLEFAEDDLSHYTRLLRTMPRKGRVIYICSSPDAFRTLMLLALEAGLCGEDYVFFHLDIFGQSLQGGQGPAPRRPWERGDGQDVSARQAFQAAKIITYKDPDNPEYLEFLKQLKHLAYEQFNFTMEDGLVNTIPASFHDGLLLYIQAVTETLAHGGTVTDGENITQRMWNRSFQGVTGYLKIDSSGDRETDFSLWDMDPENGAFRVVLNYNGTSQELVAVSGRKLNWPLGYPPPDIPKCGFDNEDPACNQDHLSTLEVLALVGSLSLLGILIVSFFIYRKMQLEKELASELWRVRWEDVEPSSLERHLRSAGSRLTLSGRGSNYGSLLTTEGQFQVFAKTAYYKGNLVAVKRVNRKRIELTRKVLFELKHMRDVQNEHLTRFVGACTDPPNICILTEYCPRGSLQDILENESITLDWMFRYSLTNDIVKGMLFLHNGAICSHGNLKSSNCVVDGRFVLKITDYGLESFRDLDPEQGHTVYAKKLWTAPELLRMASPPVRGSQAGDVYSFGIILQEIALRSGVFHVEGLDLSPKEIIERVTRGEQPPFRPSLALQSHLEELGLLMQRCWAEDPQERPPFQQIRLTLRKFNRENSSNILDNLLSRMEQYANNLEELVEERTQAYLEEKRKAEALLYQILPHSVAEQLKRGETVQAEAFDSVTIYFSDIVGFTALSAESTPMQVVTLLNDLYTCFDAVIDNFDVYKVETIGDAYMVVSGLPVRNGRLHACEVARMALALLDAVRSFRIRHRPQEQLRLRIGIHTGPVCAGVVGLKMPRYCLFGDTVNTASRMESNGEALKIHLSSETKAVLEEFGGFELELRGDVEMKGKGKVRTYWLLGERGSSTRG
#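 HEK293 cells stably expressing human Npr1 and cGMP GloSensor pGS-40F, loaded 2 h with 2% GloSensor reagent, given compound 30 min at room temperature. Luminescence read before and 20 min after 0.1 nM hNppA.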
# Luciferase inh: Firefly luciferase inhibition profiling of diverse chemical library using quantitative high-throughput screening; Luciferin 4-monooxygenase (Photinus pyralis), P08659; purified P. pyralis luciferase, luminescence, biochemical; Potency, µM (highest dose often 115 µM), usual class: inhibitors; actives 2.5% (n = 76,000); also: nearly all actives have a fitted effect of over 65% in size
#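 Cell-free enzyme assay, 10nM P. pyralis luciferase, luciferin and ATP each at 10uM. Inhibition profiled over a 6-point titration, read as luminescence.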
# GPT2 inh: Primary qHTS assay for inhibitors of Glutamate pyruvate transaminase 2 (GPT2); Potency, µM (titrated, usually from 57.7 µM), hits mostly inhibitors; actives 0.25% (n = 100,000); Alanine aminotransferase 2 (Homo sapiens), Q8TD30; Recombinant GPT2, coupled pyruvate oxidase/HRP Amplex Red fluorescence; also: nearly all actives have a fitted effect of over 60% in size
#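 GPT2 10ng/uL, a-KG 250uM, L-Ala 2mM, HEPES pH7.5 + 0.0001% Tween; 30 min RT. Then Amplex mix (PO/HRP/ThPP), 30 min RT dark, fluorescence. AOA 50uM used as positive control.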
# HEK cytotox: Cytotoxic Profiling in HEK 293 Cell Line of Diverse Libraries Using Quantitative High-Throughput Screening. actives 6.6% (n = 94,000). AID 1345083, 2018. Potency, µM (titrated, usually from 115 µM), actives largely listed as inhibitors. HEK 293 viability, ATP luminescence (CellTiter-Glo), 48-72 h; also: nearly all actives have a fitted effect of over 60% in size
#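 Viability of HEK 293 cells, plated at 250 cells/well, was judged by cellular ATP after compound treatment for 48 or 72 hr. Luminescence was imaged 10 min after CellTiter-Glo addition at room temperature.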
# Hits are given with their value; 0 = inactive; ? = inconclusive; - = not tested or not shown; ! = a repeat was not active. Shown are actives, neighbours in structure and some others; about 10% of the full set was active somewhere. Unless noted, calls follow the shape of the dose curve; as a rule, active = well fitted curve in the direction sought with a large enough effect; inconclusive = small, poorly fitted or top-dose-only effect, or another doubt; inactive = no such curve, though single readings can be large; an effect the other way counts as inactive or inconclusive.
SMILES,NIH3T3 tox,hNpr1 antagonist,Luciferase inh,GPT2 inh,HEK cytotox
CC(C)c1nc2c(c(-c3ccc(Cl)cc3)n1)CCN(Cc1ccc(C#N)cc1)CC2,?,-,-,0,39.8µM
O[C@H]1[C@H](NCc2ccc(OC(F)(F)F)cc2)[C@H]2CO[C@H](O2)[C@@H]1N1CCOCC1,0,0,0,?,0
COc1ccc2cc(C(C)C(=O)Oc3ccc(C(N)=S)cc3)ccc2c1 (stereo unspecified),-,-,-,0,-
O=C(NC1CCCC1)NC1CCN(Cc2cccc(-c3cccs3)c2)CC1,0,-,-,0,?
COC(=O)c1ccc2nc(C[C@@H]3C[C@@H](C(C)C)[C@H](CNCc4ccccc4O)C=C3C)[nH]c2c1,20µM,?,0,0,22µM
CCCCCNC(=O)C1CCCN1C(=O)c1cccc(-c2cccc(OC)c2)c1 (stereo unspecified),?,-,-,0,100µM
Cc1ccc(C(=O)N2CCc3[nH]nc(C(=O)NCCCc4ccccc4)c3C2)cc1C,?,-,-,0,?
O=C(NCCc1ccc(Cl)cc1)c1nc2sccn2c1-c1ccc(C(F)(F)F)cc1,20µM,-,-,0,40µM
O=[S+]([O-])(CCC(F)(F)F)NC1CCN(Cc2cccc(-c3cccs3)c2)CC1,22.4µM,-,-,0,?
CCC1Oc2ccc(NC(=O)c3ccc4c(c3)OCO4)cc2CN(Cc2ccc(F)cc2)C1=O (stereo unspecified),?,0,?,0,14.1µM
O=C(NC1CC1)c1nc(-c2ccc(F)cc2)c2ccccn12,?,0,0,0,89µM!
Fc1ccc(CN2CCOC[C@H](Oc3ccccc3)C2)cc1,0,0,0,0,?
CC(C)c1noc(-c2cccn3c(CNC(=O)C4CCCC4)nnc23)n1,0,0,0,0,0
CN1CCCN(C(=O)CC2CCCN(c3cnn(C)c(=O)c3)C2)CC1 (stereo unspecified),0,-,-,0,0
CN(Cc1ccc(F)cc1)c1ccc2ncc(Nc3cccc(N[S+](C)(=O)[O-])c3)n2n1,31.6µM,?,0,0,35.5µM
N#Cc1cccc(CN2Cc3[nH]cnc3C[C@H]2c2nc(-c3cccc([N+](=O)[O-])c3)no2)c1,?,0,0,0,?
Cc1noc(-c2cccn3c(CNC(=O)c4ccccc4)nnc23)n1,0,0,0,0,0
CNC(=O)c1cc(C2CC2)nc2onc(C3CCCN3C(C)=O)c12 (stereo unspecified),0,-,-,-,0
O=C1CC2(CCN([S+](=O)([O-])c3cccc(C(F)(F)F)c3)CC2)Oc2cc(Cl)ccc21,?,0,0,?,32µM
Cc1ccc(C2Cn3cnc(C(=O)N4CCC(C(=O)NCc5cccc(F)c5)CC4)c3CO2)cc1 (stereo unspecified),0,0,50.1µM,0,0
CNC(=O)[C@@H]1C[C@H](Oc2ccccc2)CN1C(=O)c1cc(C)n(CCCOC)c1C,0,0,0,0,?
COc1ccc(C(=O)Nc2cccc(-c3nnc4n3CCCC4)c2)c(C)c1,0,0,0,0,0
COc1ccccc1-c1ccc(C(=O)N2CCC(C(=O)NCc3ccc(C(F)(F)F)cc3)CC2)cc1,?,-,-,0,35µM
Cn1ncc2c(C(=O)Nc3cccc(Cl)c3)cc(C(C)(C)C)nc21,?,-,-,0,63µM
COc1ccccc1Nc1ccnc(N2CCC[C@H]2C(=O)NCCc2ccccc2F)n1,0,-,-,0,?
SMILES,NIH3T3 tox,hNpr1 antagonist,Luciferase inh,GPT2 inh,HEK cytotox
Cn1nc(-c2ccncc2)cc1NC(=O)Cc1ccccc1,?,-,-,0,0
Cn1cccc1CN1CCCC(C(=O)NCc2ccccc2)CCNC(=O)CC1 (stereo unspecified),?,0,0,0,79.4µM
O=C(NCCc1ccc(F)cc1)C1CCN(c2nccc(Nc3ccccc3F)n2)CC1,?,-,-,0,28µM
Cc1cc(C)cc(-c2ccccc2C=O)c1,?,-,-,0,?
C=CCn1cc2c3c(cccc31)[C@H](CC(C)C)N[C@H](C(=O)NCCC)C2,70.8µM,0,0,0,50.1µM
COc1cccc(-c2cccc(C(=O)N3CCN(C(=O)Nc4ccc(Cl)cc4)CC3)c2)c1,?,-,-,0,89µM
CC(c1cccs1)N(C)Cc1ccsc1 (stereo unspecified),0,0,0,0,0
O=C(c1ccn[nH]1)N1CCC(Oc2ncccc2C(=O)N2CCCCC2)C1 (stereo unspecified),0,0,0,0,0
CCCc1cc(C(=O)N2CCCC(Cc3ccccc3F)(C(=O)OCC)C2)n(C)n1 (stereo unspecified),?,0,0,?,18µM
C[S+](=O)([O-])CCn1ncc2cc(OCC3CCN(C(=O)c4cccc(F)c4F)CC3)ccc21,0,0,0,0,?
O=C(NC1CCCC1)C1CCCN(Cc2cccc(-c3ccc(F)cc3F)c2)C1 (stereo unspecified),40µM,-,-,0,40µM
O=C1c2c(nc(COc3cc(F)cc(F)c3)n2Cc2ccccc2)NCCN1Cc1ccccc1F,25µM,0,0,0,?
CCOc1ccccc1NC(=O)Cn1c(N(C)Cc2ccccc2)nc(C)cc1=O,?,0,0,0,35µM
COc1ccc2cc1Nc1ccc(cc1)C[C@H](NCc1cccc(O)c1)C(=O)N(C)[C@@H](C(=O)Nc1ccccc1)C2,?,0,0,0,?
Cn1ccnc1CNC(=O)C[C@@H]1C[C@H]2O[C@H](CNCc3ccccc3OC(F)(F)F)[C@@H](O)[C@H]2O1,0,0,0,0,0
O=C(Nc1cnc(-c2cccc(Cl)c2)nc1)c1ccsc1,0,0,?,0,0
O=C(c1cc2n(n1)CC(c1ccc(Cl)cc1)OC2)N1CCN(c2ccccc2)CC1 (stereo unspecified),?,20µM,0,0,?
COc1ccc(N2CC(c3noc(-c4ccc(N(C)C)cc4)n3)CC2=O)cc1 (stereo unspecified),0,?,0,0,0
COC(=O)c1ccc2nc(CO[C@H]3CN(C(=O)c4ccccc4)C[C@H]3F)[nH]c2c1,0,0,0,0,0
O=C(NCCc1ccc(Cl)cc1)c1ccc2nnc(-c3cccc(C(F)(F)F)c3)n2c1,22µM,-,-,0,?
O=C(NCc1ccccc1Cl)c1ccc2nnc(Cc3ccc(Cl)cc3)n2c1,?,-,-,0,?
Cc1noc(C)c1-c1ccc2c(n1)CN(Cc1ccc(F)cc1)C(=O)CO2,?,0,0,0,?
Cc1ccc(C2Cn3nnc(C(=O)N4CCC(C(=O)NC(C)c5ccc(F)cc5)CC4)c3CO2)cc1 (stereo unspecified),?,0,35µM,0,?
COCCCNC(=O)c1csc(N2CCN(c3ccccc3)CC2)n1,0,0,0,0,?
CN1CC(=O)N(C2CCC2)Cc2c1ncnc2N1CCC(c2ccccc2)CC1,?,0,0,0,45µM
COc1ccc(CNC(=O)C[C@@H]2CCNC[C@@H]2Cc2cc(CC3CCCCC3)on2)cc1,28.2µM,?,0,?,28.2µM
